Test results published in article PMC5540273 (PLoS ONE, 2017).
Where “and” joins values, the source holds several entries; their conditions need not be identical. Equal values may be shown once. Read-outs that look alike come from different tables or passages of the source.

How the values were obtained:
[1] = system: T1, FAK; conditions: concentration: 1 μM, replicates: in singlicate; n = 1
T1 construct: gene PTK2

[2] = system: FER; conditions: n = 1
[3] = system: FES; conditions: concentration: 1 μM, replicates: in singlicate; n = 1
[4] = system: FGFR1; conditions: concentration: 1 μM, replicates: in singlicate; n = 1
[5] = system: FGFR2; conditions: concentration: 1 μM, replicates: in singlicate; n = 1
[6] = system: FGFR3; conditions: n = 1
[7] = system: FGFR4; conditions: n = 1
[8] = system: FGR; conditions: n = 1
[9] = system: FLT1; conditions: n = 1
[10] = system: FLT3-autoinhibited; conditions: concentration: 1 μM, replicates: in singlicate; n = 1
[11] = system: FLT3; conditions: concentration: 1 μM, replicates: in singlicate; n = 1
[12] = system: FLT4; conditions: n = 1
[13] = system: FRK; conditions: concentration: 1 μM, replicates: in singlicate; n = 1
[14] = system: FYN; conditions: n = 1
[15] = system: GAK; conditions: n = 1
[16] = system: T2, GCN2(Kin.Dom.2,S808G); conditions: n = 1
T2 construct: gene EIF2AK4

[17] = system: GRK1; conditions: concentration: 1 μM, replicates: in singlicate; n = 1
[18] = system: T3, GRK2; conditions: concentration: 1 μM, replicates: in singlicate; n = 1
T3 construct: gene ADRBK1

[19] = system: T4, GRK3; conditions: n = 1
T4 construct: gene ADRBK2

[20] = system: GRK4; conditions: n = 1
[21] = concentration: 1 μM, replicates: in singlicate
[22] = concentration: 1 μM,replicates: in singlicate, 1 µM
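Also: KINOMEscan kinase panel screen.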

## C[C@@H]1CCCCN1c1cc(-c2ccc3c(N)n[nH]c3c2)nc(N)n1 [GSK2258759]
[1]
  %Inh: 0%
[2]; [21]
  %Inh: 0%
[3]
  %Inh: 0%
[4]
  %Inh: 0%
[5]
  %Inh: 0%
[6]; [21]
  %Inh: 7%
[7]; [21]
  %Inh: 3%
[8]; [21]
  %Inh: 17%
[9]; [21]
  %Inh: 14%
[10]
  %Inh: 0%
[11]
  %Inh: 0%
[12]; [21]
  %Inh: 0%
[13]
  %Inh: 5%
[14]; [21]
  %Inh: 19%
[15]; [21]
  %Inh: 14%
[16]; [21]
  %Inh: 0%
[17]
  %Inh: 0%
[18]
  %Inh: 0%
[19]; [21]
  %Inh: 0%
[20]; [21]
  %Inh: 0%

## Cl.c1ccc(-c2n[nH]cc2-c2ccnc(-c3ccc(CN4CCOCC4)cc3)c2)nc1 [GW776245]
[1]
  %Inh: 31%
[2]; [21]
  %Inh: 3%
[3]
  %Inh: 3%
[4]
  %Inh: 0%
[5]
  %Inh: 15%
[6]; [21]
  %Inh: 20%
[7]; [21]
  %Inh: 1%
[8]; [21]
  %Inh: 22%
[9]; [21]
  %Inh: 26%
[10]
  %Inh: 0%
[11]
  %Inh: 0%
[12]; [21]
  %Inh: 14%
[13]
  %Inh: 0%
[14]; [21]
  %Inh: 0%
[15]; [21]
  %Inh: 46%
[16]; [21]
  %Inh: 0%
[17]
  %Inh: 37%
[18]
  %Inh: 0%
[19]; [21]
  %Inh: 0%
[20]; [21]
  %Inh: 31%

## Cl.NC(=O)c1cccc(Nc2nccc(Nc3ccc(Oc4cccc(Cl)c4)c(Cl)c3)n2)c1 [GW659008]
[1]
  %Inh: 0%
[2]; [21]
  %Inh: 9%
[3]
  %Inh: 0%
[4]
  %Inh: 18%
[5]
  %Inh: 0%
[6]; [21]
  %Inh: 0%
[7]; [21]
  %Inh: 0%
[8]; [21]
  %Inh: 52%
[9]; [21]
  %Inh: 36%
[10]
  %Inh: 0%
[11]
  %Inh: 54%
[12]; [21]
  %Inh: 0%
[13]
  %Inh: 24%
[14]; [21]
  %Inh: 59%
[15]; [21]
  %Inh: 43%
[16]; [21]
  %Inh: 11%
[17]
  %Inh: 0%
[18]
  %Inh: 0%
[19]; [21]
  %Inh: 18%
[20]; [21]
  %Inh: 15%

## Nc1ncnc2[nH]c(-c3ccccc3)nc12 [AH5015]
[1]
  %Inh: 8%
[2]; [21]
  %Inh: 0%
[3]
  %Inh: 8%
[4]
  %Inh: 2%
[5]
  %Inh: 0%
[6]; [21]
  %Inh: 25%
[7]; [21]
  %Inh: 2%
[8]; [21]
  %Inh: 31%
[9]; [21]
  %Inh: 2%
[10]
  %Inh: 0%
[11]
  %Inh: 0%
[12]; [21]
  %Inh: 0%
[13]
  %Inh: 13%
[14]; [21]
  %Inh: 39%
[15]; [21]
  %Inh: 44%
[16]; [21]
  %Inh: 27%
[17]
  %Inh: 0%
[18]
  %Inh: 0%
[19]; [21]
  %Inh: 49%
[20]; [21]
  %Inh: 0%

## CSc1nn2c(=O)cc(N3CCOCC3)nc2n1Cc1cccc(C(F)(F)F)c1C [GSK2363608]
[1]
  %Inh: 0%
[2]; [22]
  %Inh: 25% and 1%
[3]
  %Inh: 0%
[4]
  %Inh: 0%
[5]
  %Inh: 0%
[6]; [22]
  %Inh: 17% and 4%
[7]; [22]
  %Inh: 5% and 14%
[8]; [22]
  %Inh: 31% and 32%
[9]; [22]
  %Inh: 26% and 10%
[10]
  %Inh: 0%
[11]
  %Inh: 0%
[12]; [22]
  %Inh: 18% and 0%
[13]
  %Inh: 0%
[14]; [22]
  %Inh: 46% and 15%
[15]; [22]
  %Inh: 100% and 0%
[16]; [22]
  %Inh: 0% and 3%
[17]
  %Inh: 0%
[18]
  %Inh: 0%
[19]; [22]
  %Inh: 0% and 20%
[20]; [22]
  %Inh: 0% and 8%

## Clc1cc(Cl)cc(Nc2ccnc(Nc3cc(Cl)cc(Cl)c3)n2)c1 [GSK175726]
[1]
  %Inh: 0%
[2]; [21]
  %Inh: 13%
[3]
  %Inh: 9%
[4]
  %Inh: 0%
[5]
  %Inh: 50%
[6]; [21]
  %Inh: 22%
[7]; [21]
  %Inh: 6%
[8]; [21]
  %Inh: 46%
[9]; [21]
  %Inh: 16%
[10]
  %Inh: 0%
[11]
  %Inh: 0%
[12]; [21]
  %Inh: 0%
[13]
  %Inh: 45%
[14]; [21]
  %Inh: 8%
[15]; [21]
  %Inh: 30%
[16]; [21]
  %Inh: 0%
[17]
  %Inh: 100%
[18]
  %Inh: 0%
[19]; [21]
  %Inh: 7%
[20]; [21]
  %Inh: 0%

## Cl.O=C(Nc1cccc(-c2nn3ncccc3c2-c2ccnc(Nc3cccnc3)n2)c1)c1c(F)cccc1F [GSK312879]
[1]
  %Inh: 0%
[2]; [21]
  %Inh: 10%
[3]
  %Inh: 11%
[4]
  %Inh: 8%
[5]
  %Inh: 0%
[6]; [21]
  %Inh: 23%
[7]; [21]
  %Inh: 8%
[8]; [21]
  %Inh: 40%
[9]; [21]
  %Inh: 45%
[10]
  %Inh: 4%
[11]
  %Inh: 0%
[12]; [21]
  %Inh: 9%
[13]
  %Inh: 15%
[14]; [21]
  %Inh: 21%
[15]; [21]
  %Inh: 8%
[16]; [21]
  %Inh: 0%
[17]
  %Inh: 20%
[18]
  %Inh: 0%
[19]; [21]
  %Inh: 27%
[20]; [21]
  %Inh: 0%

## Cn1ccc2ncnc(Oc3cccc(C(=O)Nc4ccccc4)c3)c21
[1]
  %Inh: 5%
[2]; [21]
  %Inh: 8%
[3]
  %Inh: 4%
[4]
  %Inh: 0%
[5]
  %Inh: 0%
[6]; [21]
  %Inh: 0%
[7]; [21]
  %Inh: 6%
[8]; [21]
  %Inh: 5%
[9]; [21]
  %Inh: 54%
[10]
  %Inh: 15%
[11]
  %Inh: 17%
[12]; [21]
  %Inh: 0%
[13]
  %Inh: 27%
[14]; [21]
  %Inh: 8%
[15]; [21]
  %Inh: 0%
[16]; [21]
  %Inh: 14%
[17]
  %Inh: 0%
[18]
  %Inh: 0%
[19]; [21]
  %Inh: 8%
[20]; [21]
  %Inh: 3%

## Cc1ccc(NC(=O)Nc2cc(C(C)(C)C)nn2-c2ccccc2)cc1 [GSK1014915]
[1]
  %Inh: 0%
[2]; [21]
  %Inh: 20%
[3]
  %Inh: 0%
[4]
  %Inh: 6%
[5]
  %Inh: 25%
[6]; [21]
  %Inh: 16%
[7]; [21]
  %Inh: 15%
[8]; [21]
  %Inh: 18%
[9]; [21]
  %Inh: 33%
[10]
  %Inh: 38%
[11]
  %Inh: 98.6%
[12]; [21]
  %Inh: 15%
[13]
  %Inh: 22%
[14]; [21]
  %Inh: 4%
[15]; [21]
  %Inh: 11%
[16]; [21]
  %Inh: 9%
[17]
  %Inh: 9%
[18]
  %Inh: 0%
[19]; [21]
  %Inh: 92.4%
[20]; [21]
  %Inh: 7%

## COc1ccccc1CNC(=O)c1cc(C(=O)c2ccccc2C)c[nH]1 [GSK364507]
[1]
  %Inh: 0%
[2]; [21]
  %Inh: 8%
[3]
  %Inh: 0%
[4]
  %Inh: 0%
[5]
  %Inh: 16%
[6]; [21]
  %Inh: 4%
[7]; [21]
  %Inh: 11%
[8]; [21]
  %Inh: 23%
[9]; [21]
  %Inh: 18%
[10]
  %Inh: 0%
[11]
  %Inh: 0%
[12]; [21]
  %Inh: 5%
[13]
  %Inh: 0%
[14]; [21]
  %Inh: 42%
[15]; [21]
  %Inh: 15%
[16]; [21]
  %Inh: 9%
[17]
  %Inh: 0%
[18]
  %Inh: 0%
[19]; [21]
  %Inh: 37%
[20]; [21]
  %Inh: 0%

## COc1ccc(Nc2nccc(-c3cccc(NC(=O)c4cc5cc(F)ccc5[nH]4)c3)n2)cc1 [GSK1229782]
[1]
  %Inh: 1%
[2]; [21]
  %Inh: 43%
[3]
  %Inh: 27%
[4]
  %Inh: 21%
[5]
  %Inh: 0%
[6]; [21]
  %Inh: 13%
[7]; [21]
  %Inh: 2%
[8]; [21]
  %Inh: 60%
[9]; [21]
  %Inh: 17%
[10]
  %Inh: 0%
[11]
  %Inh: 39%
[12]; [21]
  %Inh: 0%
[13]
  %Inh: 40%
[14]; [21]
  %Inh: 31%
[15]; [21]
  %Inh: 49%
[16]; [21]
  %Inh: 4%
[17]
  %Inh: 0%
[18]
  %Inh: 0%
[19]; [21]
  %Inh: 45%
[20]; [21]
  %Inh: 0%
